# Assay outcomes deposited in PubChem BioAssay by National Center for Advancing Translational Sciences (NCATS).
# Gal4-VP16 FLuc = inhibits Gal4-VP16 luciferase reporter, ROR gamma counter-screen; Potency, µM (series often up to 53.6 µM), without a hit: at the top dose activity, negative = inhibition, actives largely listed as inhibitors; 3.5% of 310,000 active; Drosophila S2 Gal4-VP16 UAS-luciferase, luminescence, 20 h; AID 2546;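 also: Gal4-VP16 expression switched on by copper sulfate through the metallothionein promoter; nearly all actives have a fitted effect of over 50% in size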
# RORgamma inh = inhibitors of mouse ROR gamma transcriptional activity. P51450. Drosophila S2 Gal4-RORgamma UAS-luciferase reporter, 20 h. Potency, µM (doses to about 53.6 µM), without a hit: at the top dose activity change, negative = inhibition, most hits filed as inhibitors. 5.4% of 310,000 active. AID 2551; also: nearly all actives have a fitted effect of over 60% in size
#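 Stable Schneider cell line, Gal4 DNA-binding domain fused to ROR gamma, UAS-luciferase. Cmpd 1 hr RT → CuSO4 700 uM final → 20 hr RT → luciferase reagent 10 min → luminescence.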
# NPSR antag = neuropeptide S receptor (human) antagonism, cAMP | CHO-NPSR cells, cAMP TR-FRET, antagonist mode | Potency, µM (highest dose often 38.3 µM), for inactives: at the highest dose activity change, negative = inhibition, hits mostly inhibitors | 1% of 220,000 active; also: nearly all actives have a fitted effect of over 50% in size
# B2AR arrestin = agonists driving beta-arrestin recruitment to human beta2-adrenergic receptor; AID 492947; Potency, µM (doses to about 46.1 µM), without a hit: at the top dose activation, usual class: activators; 0.02% of 330,000 active; beta-arrestin recruitment to beta2AR, cell-based reporter;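 also: 0% = DMSO controls and full agonism = EC100 isoproterenol or metaproterenol; nearly all actives have a fitted effect of over 65% in size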
# Target sequence (P07550 whole entry, looked up): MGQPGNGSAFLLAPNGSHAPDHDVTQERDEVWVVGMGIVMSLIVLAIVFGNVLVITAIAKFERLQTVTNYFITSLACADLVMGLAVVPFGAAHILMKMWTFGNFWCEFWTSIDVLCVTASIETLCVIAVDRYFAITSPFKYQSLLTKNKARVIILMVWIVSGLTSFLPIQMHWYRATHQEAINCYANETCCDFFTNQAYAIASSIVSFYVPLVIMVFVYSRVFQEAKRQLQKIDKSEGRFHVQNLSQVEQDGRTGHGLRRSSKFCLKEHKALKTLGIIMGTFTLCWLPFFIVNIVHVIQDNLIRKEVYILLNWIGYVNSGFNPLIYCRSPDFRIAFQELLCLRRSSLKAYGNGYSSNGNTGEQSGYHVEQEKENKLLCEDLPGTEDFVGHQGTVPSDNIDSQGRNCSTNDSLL
# * hit, by the source's call; ? = inconclusive; / = no result shown; ! = repeats disagree; [ ] = dose if it differs, or a comment. In the library only some 5.7% were active in any assay of this set; here they are far more common. Calls follow the shape of the dose curve; as a rule, active = well fitted curve in the direction sought with a large enough effect; inconclusive = small, poorly fitted or top-dose-only effect, or another doubt; inactive = no such curve, though single readings can be large; an effect the other way counts as inactive or inconclusive. Unless noted, % is scaled to controls: 0 for no effect and ±100 for the full control effect; potency is read from the fitted curve at half-maximal effect.
SMILES,Gal4-VP16 FLuc,RORgamma inh,NPSR antag,B2AR arrestin
Cc1ccc2c(c1)C1(CCN(CCc3nc(-c4ccccc4)oc3C)CC1)OC(=O)N2,-26%,28%,/,/
CCn1ccnc1CN1CCCC(C(=O)c2cccc(C(F)(F)F)c2)C1 (centres undefined),10µM*,2µM*,3%,-1%
O=C(O)c1ccc(-c2ccc3cc(C45CC6CC(CC(C6)C4)C5)c(O)cc3c2)cc1,11µM*,?,/,/
Cc1ccc(/C=C2\C(=O)NC(=S)N(c3cccc(F)c3)C2=O)o1,-19%,11µM*,/,0%
CCCCc1ccc(C(=O)O)nc1,8.9µM*,7.1µM*,-12%[46.1 µM],-1%
COc1ccc(C(=O)C2CCCN(Cc3cccc(C)n3)C2)c(OC)c1 (centres undefined),-22%,?,24%,0%
CCCN1CCC[C@@H]2Cc3cn[nH]c3C[C@H]21,4%,-1%,/,/
O=C(Cl)C(Cl)(Cl)Cl,2%,-3%,/,/
CN(C)C(=O)Oc1c(Cl)cc(Cl)c2cccnc12,10%,15%,9%,0%
CC(C)Br,-2%,13%,/,/
O=C(COc1ccccc1)N1CCN(CCN2C(=O)c3cccc4cccc(c34)C2=O)CC1,1%,12%,-14%,0%
CCCSC(=O)Cl,3%,15%,/,/
CCCCn1c(=O)c(C(=O)Nc2ncccc2C)c(O)c2ccccc21,?,?,/,0%
O=C1C=CC(=O)C=C1,1%,11µM*,-6%[46.1 µM],0%
CCOC(OCC)P(=O)(O)CCCN,7%,12%,/,/
Clc1nc(Cl)nc(Cl)n1,-4%,0%,/,/
CCn1ccnc1CN1CCCC(C(=O)c2ccc(OC)cc2OC)C1 (centres undefined),6.3µM*,3.5µM*,-23%,0%
O=C1c2cccc3cccc(c23)C(=O)N1CCN1CCN(C(=S)Nc2ccccc2)CC1,?,14µM*,-13%,0%
C=C1C(=O)O[C@@H]2C[C@@H](C)[C@@H]3C=CC(=O)[C@@]3(C)[C@@H](OC(=O)CC(=O)O[C@H]3[C@@H]4C(=C)C(=O)O[C@@H]4C[C@@H](C)[C@@H]4C=CC(=O)[C@]43C)[C@H]12,0.63µM*,1.1µM*,?,-1%
O=C1C=CC[C@@H]2[C@H]3CCCN4CCC[C@@H](CN12)[C@@H]34,-2%,-13%,/,/
Nc1nc2c(s1)CCCCCCCCCC2,6%,11µM*,30%,0%
O=C(N/N=C\c1ccc(COc2ccc([N+](=O)[O-])cc2)o1)c1cccc(Cl)c1,2.5µM*,1.8µM*,-37%[46.1 µM],0%
CCCCC/C=C\C/C=C\C/C=C\C/C=C\CCCC(=O)NCCc1ccc(O)c(O)c1,-28%,11µM*!,/,/
C[C@@H]1CC[C@H]2[C@H](C)[C@H]3CC[C@@]4(O)[C@@H]5CC(=O)[C@H]6CC(=O)CC[C@]6(C)[C@H]5C[C@H]4[C@@H]3CN2C1,-3%,-1%,/,/
O=C(c1ccc2c(c1)OCO2)C1CCCN(Cc2ccccn2)C1 (centres undefined),?,3.2µM*,-3%,-1%
SMILES,Gal4-VP16 FLuc,RORgamma inh,NPSR antag,B2AR arrestin
CCc1ccc(N2C(=O)NC(=O)/C(=C\c3cccn3CCOc3ccc(C(C)C)cc3)C2=O)cc1,0.4µM*,-22%,-41%,1%
CCCCCn1c(=O)c(C(=O)NCc2ccc(Cl)cc2)c(O)c2ccccc21,13µM*,10µM*,/,0%
COC(=O)/C(C)=C\CC12OC(C)(C)C3CC(C=C4C(=O)c5c(OC)c6c(c(CC=C(C)C)c5OC431)OC(C)(CCC=C(C)C)C=C6)C2=O (centres undefined),-1%,?,/,/
C=CC[N+]1(C)CCC23c4c5ccc(O)c4O[C@H]2C(=O)CC[C@@]3(O)C1C5 (some centres undefined),-3%,-1%,/,/
COC(=O)C1CN(C#N)N(c2ccc(Cl)cc2)C12c1ccccc1-c1ccccc12 (centres undefined),0.79µM*,0.56µM*,7.9µM*,-1%
C/C(=N\NC(=O)c1ccccc1Cl)c1c(O)n(C2CCCCC2)c(=O)[nH]c1=O,11µM*,7.1µM*,/,0%
CCCCC/C=C\C/C=C\C/C=C\C/C=C\CCCC(=O)N(Cc1ccc(O)c(Cl)c1)Cc1ccc(O)c(Cl)c1,10%,3%,/,/
Cc1ccc(-c2cc(-c3ccc(C)cc3)[n+](-c3ccc(C(=O)O)cc3)c(-c3ccc(C)cc3)c2)cc1,/,/,/,0%
CNC(=O)Oc1ccc(-c2cn3cc(C)ccc3n2)cc1,4µM*,2µM*,7%,0%
Nc1c2c(nc3sc4c(c13)CCCC4)CCCCC2,7%,21%,2%[46.1 µM],0%
CCCCn1c(O)c(/C(CC)=N/N2CCCCC2c2cccnc2)c(=O)[nH]c1=S (centres undefined),?,?,-42%,0%
Cc1ccc(OCCn2cccc2/C=C2/C(=O)NC(=O)N(Cc3ccco3)C2=O)cc1,?,44%,-19%,1%
O=C(NC1CCCCC1)c1cn(CCN2CCOCC2)c2cc(Cl)ccc2c1=O,-8%,-10%,/,/
CCCCCCCCCOc1ccc2[nH]cc(CCN)c2c1,?,3.2µM*,?,0%
CCC1/C=C/C=CCC(C)C(O)[C@@](C)(O)C(=O)C(C)C(O)C(C)C(=O)C(C)C(O)C(C)C=CC(=O)O[C@H]2C(C)C(CC1)O[C@]1(CCC(C)C(CC(C)O)O1)C2C (some centres undefined),50µM*,0.0006µM*,/,/
C=C(C)C(=O)OCC1CO1 (centres undefined),-11%,14%,/,/
ClCC(Cl)Cl,-8%,-5%,/,/
O=C(Nc1ccccc1F)Oc1cccc(OC(=O)Nc2ccccc2F)c1,-5%,40%,?,0%
CC[C@H](C)[C@H](NC(=O)[C@@H](N)Cc1ccc(O)cc1)C(=O)NCC(=O)N[C@@H](CO)C(=O)N[C@@H](CCCN=C(N)N)C(N)=O,-8%,15%,/,/
CCOP(=O)(OCC)C(=Cc1cc(C(C)(C)C)c(O)c(C(C)(C)C)c1)P(=O)(OCC)OCC,-11%,?,/,/
CC1CC2OC2/C=C\C=C/C(=O)Cc2c(Cl)c(O)cc(O)c2C(=O)O1 (centres undefined),10µM*,7.9µM*,/,/
CCCCCOC(=O)c1ccccc1C(=O)OCCCCC,-5%,20%,/,/
Cc1ccc2c(Cl)cc(Cl)c(O)c2n1,0.89µM*!,0.56µM*!,/,/
O=[N+]([O-])c1cc(O)c(O)c([N+](=O)[O-])c1,-7%,22µM*,-7%[46.1 µM],0%
CC[C@H](CO)NC(=O)[C@H]1C=C2c3cccc4[nH]cc(c34)C[C@@H]2N(C)C1,-1%[17 µM],-1%[16.9 µM],/,/
CC(c1nc2ccccc2c(=O)[nH]1)N(C)CCOc1ccc(Cl)cc1 (centres undefined),?,7.1µM*,-9%,0%
[Cl-].[Cl-].[Hg+2],18µM*,?,/,/
O=C(c1ccccc1)c1cn(CC(=O)N2CCCc3ccccc32)c2ccccc12,0%,-9%,10µM*,0%
C=C1C(=O)O[C@H]2C[C@@H](C)[C@@H]3C=CC(=O)[C@@]3(C)C[C@H]12,10µM*,6.3µM*,-27%,-1%
